Shown are actives, neighbours in structure and some others; about 1.4% of the full set was active somewhere.
H9c2 protect – protects H9c2 cardiomyocytes from peroxide injury; protection from H2O2 cell death, % at 20 µM; actives 0.63% (n = 360,000); H2O2 injury protection, ATPLite, 2 h; AID 588492;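 active = compounds giving at least 50% protection of heart cells from peroxide-induced death in the single-dose screen, raw or plate-pattern-corrected value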
CR mimetic SO – yeast age-related superoxide inhibition as caloric restriction mimetic | S. cerevisiae aged cells, superoxide DHE fluorescence; active compounds read low | superoxide response (% of plate mean), % at 10 µM | actives 0.18% (n = 330,000);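 active = superoxide response under a set limit, about three screen SD below normal, cut at about 65% in these data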;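 also: yeast aged for seven days with compound at 30 °C before DHE staining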
pCIP destab – compounds decreasing mouse p/CIP protein stability; Q05BA5; F442A p/CIP-EGFP cells, EGFP fluorescence, 16 h; decrease of EGFP signal, % at 10 µM; AID 1984; actives 0.01% (n = 290,000);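 active = EGFP signal decrease of at least 30% at 10 µM or well 3 SD below plate mean, unless failing retest; inactive = the rest, including hits failing retest or dose response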
HSV replic up – HSV replication enhancement. HSV replication augmentation in cells, fold increase. maximum fold increase. actives 0.005% (n = 220,000). AID 1956; in the data active = maximum fold increase above about 1.5; inconclusive = no clear call, values can overlap the other calls; tested in PC3 cells
V-ATPase pH – regulators of yeast V-ATPase proton transport; S. cerevisiae, pHLuorin cytosolic pH fluorescence; response, % at 10 µM; actives 0.37% (n = 350,000); AID 504577; in the data active = response mostly above about 7.3%, no sharp cut-off; inactive = mostly below about 5.4%; also: actives read high
MIN6 prolif – MIN6 beta-cell proliferation induction; proliferation, % at 10 µM; MIN6 cells proliferation, ATPlite luminescence, 48 h; cells starved in 0.2% serum; 100% = growth in 10% serum; actives 0.29% (n = 330,000);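 active = compounds whose signal lies at least 3.5 SD above the mean of all wells on their plate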
Each line names hits and unclear results; the compound was inactive in the other large screens.

COc1cc(C(=O)Nc2ccc(NC(=O)c3cccc(Cl)c3)nc2)cc(OC)c1OC	H9c2 protect 68.3 (no result: CR mimetic SO, HSV replic up)
Cc1cc(C)cc(N(CCC#N)C(=O)COC(=O)c2ccc(OCc3c(C)noc3C)cc2)c1	none (no result: pCIP destab, HSV replic up)
CS/C(N)=N/N=C/c1cc(Br)cc(Br)c1O	none
Cc1ncc(CO)c(/C=N/NC(=O)c2cc(Br)ccc2O)c1O	H9c2 protect 50
C=C(C)CN1C(=O)C2(OCCO2)c2cc(Br)ccc21	none (no result: pCIP destab, HSV replic up)
COc1cc(NC(=O)c2cc3ccccc3cc2OC)ccc1NC(=O)c1cccs1	H9c2 protect 63.3 (no result: HSV replic up)
O=C(COC(=O)CCc1nc2ccccc2c(=O)[nH]1)NC(c1ccccc1)c1ccccc1	H9c2 protect 58.6
COc1ccc(-c2csc3nc[nH]c(=O)c23)cc1OC	none (no result: HSV replic up)
O=[N+]([O-])c1c(Nc2ccccn2)cc(Cl)c2nonc12	V-ATPase pH 33
O=C(NCC(=O)N(Cc1cccs1)C(C(=O)NC1CCCCC1)c1ccco1)c1ccco1 (configuration not stated)	H9c2 protect 77.2
CCNC(=O)C1CCCN(C(=O)c2cccc(C#N)c2)CC1 (configuration not stated)	none (no result: CR mimetic SO, pCIP destab, HSV replic up, V-ATPase pH, MIN6 prolif)
COc1ccc(NC(=O)CN(C)C(=O)Cc2n[nH]c(=O)c3ccccc23)cc1	H9c2 protect 61.3 (no result: pCIP destab, HSV replic up)
CNC(=O)c1[nH]cnc1C(=O)Nc1cccc(C)c1	none (no result: pCIP destab, HSV replic up)
Cc1cc(NC(=O)c2cnn3c(C(F)(F)F)cc(-c4ccccc4)nc23)no1	H9c2 protect 93
NC(=O)c1nsc(C(=O)N(c2ccccc2)C(C(=O)NC2CCCC2)c2ccc3ncccc3c2)c1N (configuration not stated)	H9c2 protect 62.1 (no result: HSV replic up)
Cc1ncc(CO)c(/C=N/NC(=O)c2ccc(Br)cc2)c1O	none (no result: H9c2 protect, V-ATPase pH)
Cc1ccc(SCC(=O)NCCSC(C)(C)C)cc1	V-ATPase pH 18.5
C/C(=N/Nc1nc(C)cc(-c2ccccc2)n1)c1ccco1	none
COc1ccc(/C=C/C(=O)NC(=S)NNC(=O)c2cccnc2)cc1	none
CCCc1cc(=O)oc2cc(OCc3nn[nH]n3)ccc12	none
Cc1cc(C)c(C(=O)C(C)OC(=O)Cc2n[nH]c(=O)c3ccccc23)cc1C (configuration not stated)	none (no result: HSV replic up)
C/C=C(\C)CN1CCCC(N(C)CCc2ccc(OC)c(OC)c2)C1 (configuration not stated)	none (no result: HSV replic up)
CCC(=NNC(=O)c1ccc2c(c1)nc(C)n2CC)c1cc(F)ccc1O	H9c2 protect 52.2 (no result: pCIP destab, HSV replic up)
O=C(CCc1nc2ccccc2c(=O)[nH]1)N1CCCc2ccccc21	H9c2 protect 66.8 (no result: pCIP destab, HSV replic up)
COc1ccc(/C=N\NC(=O)c2c(C)nc3ccc(Br)cn23)cc1	H9c2 protect 59.9
OCCC1CN(Cc2cccc3nonc23)CCN1Cc1ccsc1 (configuration not stated)	none
CCOc1ccccc1NC(=O)c1ccc2ccccc2c1	none (no result: HSV replic up)
Cc1nnc(-c2cnn(C)c2N)n1Cc1cccc(Cl)c1	none
O=C(Nc1cccc(-c2cnc3ccccc3n2)c1)c1cccc(NC(=O)c2ccco2)c1	H9c2 protect 61
COc1ccc(NC(C)(C)c2nnnn2-c2c(C)cccc2C)cc1	none
COc1ccc(OCC(=O)Nc2nc3ccccc3[nH]2)cc1	none
O=[N+]([O-])c1ccc(N2CCN(S(=O)(=O)c3ccccc3[N+](=O)[O-])CC2)cc1N1CCc2ccccc2C1	MIN6 prolif 6.0
COc1cccc(C(=O)NCCS(=O)(=O)N2CC(C)CC(C)C2)c1 (configuration not stated)	none (no result: pCIP destab, HSV replic up)
CCC(=O)c1ccc(OCC(=O)Nc2ccc(S(=O)(=O)Nc3cc(C)nc(C)n3)cc2)cc1	none (no result: pCIP destab, HSV replic up)
COc1c(O)cccc1/C=N/NC(=O)Cn1ccnc1C	H9c2 protect 57
Cc1oc2c(O)c(O)ccc2c(=O)c1-c1cnn(-c2ccccc2)c1	H9c2 protect 86.8
CCOc1ncccc1C(=O)Nc1cccc(-c2nc3cccnc3s2)c1	H9c2 protect 64
O=c1[nH]c(N2CCN(c3ccccc3)CC2)nc2c1CCC2	H9c2 protect 50.7
CCOC(=O)C[C@H]1c2ccccc2S(=O)(=O)N1c1cccc(OC)c1	none (no result: pCIP destab)
CCS(=O)(=O)NCC(c1cccnc1)N1CCN(c2ccccc2)CC1 (configuration not stated)	V-ATPase pH 20.6
Cc1ccc(OCCOC(=O)CCc2nc3ccccc3c(=O)[nH]2)cc1	H9c2 protect 54.6
CCC(=O)N/N=C/c1ccc(-c2ccc([N+](=O)[O-])cc2)o1	none
O=C(CNC(=O)N1CC(=O)Nc2ccccc21)Nc1cccc(F)c1	none (no result: HSV replic up)
Cc1ccc(-c2n[nH]c(=O)c3ccccc23)cc1S(=O)(=O)Nc1ccc(F)cc1	none
CC(=O)Oc1ccc2c(C)cc(=O)oc2c1	H9c2 protect 60.8
CCCCn1c(SCC(=O)N2CCC(C)CC2)nc2cc(S(N)(=O)=O)ccc21	V-ATPase pH 14
CCOC(=O)CSc1nnc(CSc2nc3ccccc3c(=O)[nH]2)n1-c1ccccc1	H9c2 protect 51
Cc1ccc(-c2n[nH]c(=O)c3ccccc23)cc1S(=O)(=O)NC(C)(C)C	H9c2 protect 64.1
O=C(O)c1ccccc1C(=O)c1ccc(F)c(F)c1	none (no result: CR mimetic SO, pCIP destab, HSV replic up, MIN6 prolif)
Cc1sc(NC(=O)C2CC(=O)N(Cc3ccco3)C2)nc1-c1ccccc1 (configuration not stated)	none (no result: CR mimetic SO, pCIP destab, HSV replic up, V-ATPase pH, MIN6 prolif)
O=C(Nc1ccccc1Cl)N1CCN(c2ccc3nnc(-c4ccccc4)n3n2)CC1	none
Fc1cnc(N/N=C/c2ccc(-c3ccc(Br)cc3)o2)nc1N1CCOCC1	none
O=C(Nc1cccc(NC(=O)c2ccc([N+](=O)[O-])o2)c1)c1ccco1	H9c2 protect 57.1 (no result: HSV replic up)
O=C(CCc1nc2ccccc2c(=O)[nH]1)OCc1ccc(-c2ccccc2)cc1	none
CCCOc1ccc(C(=O)Nc2ccc(S(=O)(=O)Nc3cc(C)nc(C)n3)cc2)cc1	CR mimetic SO 62
COc1ccc(/C=C2/CSC/C(=C/c3ccc(OC)c(OC)c3)C2=O)cc1OC	none (no result: CR mimetic SO, pCIP destab, HSV replic up, MIN6 prolif)
Cc1csc(Nc2nc(N)c(C(=O)Nc3ccccc3)o2)n1	none (no result: HSV replic up)
O=C(COC(=O)c1ccccc1O)NCCc1c[nH]c2ccccc12	none (no result: pCIP destab, HSV replic up)
N#Cc1ccc(CN2CCN(C(=O)C3CC(=O)N(c4ccc5c(c4)OCCO5)C3)CC2)cc1 (configuration not stated)	none (no result: CR mimetic SO, pCIP destab, HSV replic up, V-ATPase pH, MIN6 prolif)
